Measurements: PubChem BioAssay AID1159580 (chemical genetic matrix, 2015)
Where “and” joins values, the source holds several entries; their conditions need not be identical. Identical values can stand only once. The whole screen tested about 5,500 compounds, of which about 2,000 (36%) were called active. About 18% were inconclusive and are not listed. No stated cut-off is given here; in the data, active means normalized growth mostly below about 0.91 (no sharp cut-off); inconclusive means no clear call, values can overlap the other calls; inactive means mostly above about 0.92. Some of the results follow.

Experiment: chemical genetic growth profiling, strain panel (AID 1159580);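 further: tested at 20 µM; growth read once vehicle control cultures reached saturation at 30 °C; 1 = growth at the plate median or of vehicle wells; lower values mean less growth of the strain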
Conditions: S. cerevisiae deletion strains, growth OD

Measured: normalized growth

Nc1ccc(S(=O)(=O)Nc2cnc3ccccc3n2)cc1
inactive: locus YAL013W, strain DEP1, active compounds read low 0.994 | locus YAL021C, strain ccr4, active compounds read low 1.01 | locus YAL026C, strain drs2, active compounds read low 1 | locus YAL030W, strain snc1, active compounds read low 1.02 | locus YBL061C, strain skt5, active compounds read low 1 | locus YBR009C, strain hhf1, active compounds read low 0.973 | locus YBR021W, strain FUR4, active compounds read low 0.999 | locus YBR023C, strain chs3, active compounds read low 1.02 | locus YBR171W, strain sec66, active compounds read low 1.02 | locus YBR229C, strain ROT2, active compounds read low 0.957 | locus YBR231C, strain swc5, active compounds read low 1.01 | locus YBR279W, strain paf1, active compounds read low 1.01 | locus YCL011C, strain gbp2, active compounds read low 1.01 | locus YCL016C, strain dcc1, active compounds read low 1 | locus YCL029C, strain bik1, active compounds read low 0.983 | locus YCL061C, strain MRC1, active compounds read low 1.02 | locus YCL069W, strain vba3, active compounds read low 1.02 | locus YCR088W, strain abp1, active compounds read low 1.01 | locus YDL005C, strain med2, active compounds read low 1.02 | locus YDL035C, strain GPR1, active compounds read low 1 | locus YDL040C, strain nat1, active compounds read low 1.01 | locus YDL074C, strain BRE1, active compounds read low 0.977 | locus YDL101C, strain DUN1, active compounds read low 0.989 | locus YDL134C, strain PPH21, active compounds read low 1.01 | locus YDL185W, strain tfp1, active compounds read low 0.974 | locus YDL192W, strain arf1, active compounds read low 0.973 | locus YDR001C, strain nth1, active compounds read low 1.02 | locus YDR069C, strain doa4, active compounds read low 1.03 | locus YDR101C, strain arx1, active compounds read low 1 | locus YDR137W, strain rgp1, active compounds read low 0.993 | locus YDR150W, strain NUM1, active compounds read low 0.991 | locus YDR159W, strain sac3, active compounds read low 0.955 | locus YDR162C, strain NBP2, active compounds read low 0.999 | locus YDR195W, strain ref2 1.01 | locus YDR297W, strain sur2, active compounds read low 1.02 | locus YDR318W, strain mcm21, active compounds read low 0.995 | locus YDR334W, strain swr1, active compounds read low 1.02 | locus YDR335W, strain msn5, active compounds read low 1.01 | locus YDR388W, active compounds read low 0.986 | locus YDR392W, strain spt3, active compounds read low 0.942 | locus YDR502C, strain sam2, active compounds read low 0.978 | locus YEL003W, strain gim4, active compounds read low 1.02 | locus YEL037C, strain rad23, active compounds read low 1.01 | locus YEL061C, strain CIN8 (second series), active compounds read low 1.01 | locus YEL061C, strain CIN8, active compounds read low 0.981 | locus YER015W, strain faa2, active compounds read low 1 | locus YER016W, strain bim1, active compounds read low 0.962 | locus YER110C, active compounds read low 0.981 | locus YER111C, strain swi4, active compounds read low 1.02 | locus YER155C, strain BEM2 (second series), active compounds read low 0.981 | locus YER155C, strain BEM2, active compounds read low 0.996 | locus YER167W, strain BCK2, active compounds read low 0.993 | locus YFR010W, strain ubp6, active compounds read low 1.04 | locus YGL078C, strain dbp3, active compounds read low 0.99 | locus YGL086W, strain mad1, active compounds read low 0.983 | locus YGL167C, strain pmr1, active compounds read low 1.01 | locus YGL173C, strain kem1, active compounds read low 1.01 | locus YGL227W, strain vid30, active compounds read low 1.02 | locus YGL240W, strain doc1, active compounds read low 1.03 | locus YGL248W, strain PDE1, active compounds read low 0.972 | locus YGL253W, strain hxk2, active compounds read low 1.02 | locus YGR135W, strain pre9, active compounds read low 0.992 | locus YGR252W, strain gcn5, active compounds read low 0.988 | locus YHR013C, strain ard1, active compounds read low 1 | locus YHR027C, strain rpn1, active compounds read low 1.01 | locus YHR030C, strain SLT2, active compounds read low 1 and 0.974 | locus YHR079C, strain IRE1 (second series), active compounds read low 0.989 | locus YHR079C, strain IRE1, active compounds read low 0.957 | locus YHR094C, strain hxt1, active compounds read low 0.985 | locus YHR129C, strain ARP1, active compounds read low 0.989 | locus YHR142W, strain chs7, active compounds read low 1.05 | locus YHR200W, strain rpn10, active compounds read low 0.967 | locus YIL066C, strain RNR3, active compounds read low 0.978 | locus YIL073C, strain SPO22, active compounds read low 1.02 | locus YIL125W, strain kgd1, active compounds read low 0.981 | locus YIR030C, strain dcg1, active compounds read low 0.981 | locus YJL092W, strain hpr5, active compounds read low 0.996 | locus YJL095W, strain BCK1 (second series), active compounds read low 1.02 | locus YJL095W, strain BCK1, active compounds read low 0.965 and 0.98 | locus YJL115W, strain asf1, active compounds read low 1.02 | locus YJL129C, strain trk1, active compounds read low 1.01 | locus YJL134W, strain LCB3, active compounds read low 0.993 | locus YJL154C, strain vps35, active compounds read low 1.02 | locus YJL164C, strain tpk1, active compounds read low 0.996 | locus YJL166W, strain qcr8, active compounds read low 1.02 | locus YJL168C, strain set2, active compounds read low 0.976 | locus YJL187C, strain SWE1 (second series), active compounds read low 0.964 | locus YJL187C, strain SWE1, active compounds read low 1.01 | locus YJR043C, strain POL32, active compounds read low 1.02 | locus YJR066W, strain TOR1, active compounds read low 0.918
